Data reported in the supplement of paper PMC12669032.
A number with no mark means an inactive call.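 The calls were made as follows: active = AUC reduced over 20% with Padj below 0.05 in at least 2 of 3 replicates; inactive = otherwise.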

These compounds were tested on Bacteroides uniformis (assay: growth AUC relative to DMSO control (median of replicates) (fraction); higher = more growth (less inhibition), active = hit call of the paper). Conditions: 20 µM; 24 h.
In short: (§1)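 Area under the growth curve was normalised to the plate median of solvent-only wells, or to row and column medians on the industrial chemical plate. Growth curves came from anaerobic gut bacterial monocultures in mGAM at 37 °C, seeded at OD600 0.05 with 20 µM compound (1% DMSO), and read at OD600 hourly for 24 h with the minimum OD set to 0. The value is the median of three biological replicates grown on separate days.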

Compound	growth AUC
CN(C)C(=O)Nc1ccc(Cl)c(Cl)c1	0.954
CCOC(=O)C1CC(=O)C(=C(O)C2CC2)C(=O)C1 (stereo not drawn)	0.972
COC(=O)C(C)Oc1ccc(Cl)cc1C (stereo not drawn)	1
FC(F)(F)C(=NOCC1OCCO1)c1ccc(Cl)cc1	0.941
NC(=S)Nc1cccc2ccccc12	0.951
CC(C)c1cc(Oc2ccccc2)cc(C(C)C)c1NC(=S)NC(C)(C)C	0.998
O=[N+](Nc1ccccc1)c1ccccc1	0.988
Cc1[nH]n(C)c(=O)c1C(=O)c1ccc(C(F)(F)F)cc1S(C)(=O)=O	1.01
O=C=NC1CCC(CC2CCC(N=C=O)CC2)CC1 (stereo not drawn)	0.996
CCc1cccc(C)c1N(COC(C)C)C(=O)CCl	1.04
O=C(Nc1ccc(Cl)cc1C(O)c1ccccc1)c1ccncc1 (stereo not drawn)	0.987
CNC(=O)Nc1nc2ccccc2s1	0.966
CC(C)CNC(=O)N1CCNC1=O	1.02
C/C=C/C(=O)Oc1c(C(C)CCCCCC)cc([N+](=O)[O-])cc1[N+](=O)[O-] (mixture of isomers)	0.448 (active)
CCOC(=O)NCCOc1ccc(Oc2ccccc2)cc1	0.958
NC(=O)Cc1cccc2ccccc12	1.01
NS(=O)(=O)[O-].[NH4+]	1.05
COC(=O)c1ccc(C(=O)OC)cc1	0.972
Nc1cc(Cl)nc(C(=O)O)c1Cl	1.02
CCc1cccc(C)c1N(C(=O)C(=O)O)[C@@H](C)C(=O)O	0.999

Compound	growth AUC
O=S(=O)(Oc1ccc(Cl)cc1)c1ccccc1	0.972
Oc1ccc2nc(-c3cscn3)[nH]c2c1	0.982
COC(=O)c1csc(C)c1S(=O)(=O)NC(=O)n1nc(OC)n(C)c1=O	0.955
CCCCOCN(C(=O)CS(=O)(=O)[O-])c1c(CC)cccc1CC.[Na+]	1.03
O.O.O=[N+]([O-])c1ccc([O-])cc1.[Na+]	0.989
COCC(=O)N(c1c(C)cccc1C(=O)O)C(C)C(=O)O (stereo not drawn)	0.974
O=C(O)COc1ccc(Cl)cc1CO	0.98
CCOc1ccc2c(c1)C(C)=CC(C)(C)N2	1.01
CC(C)CCCCCOC(=O)C(C)Oc1ccc(Cl)cc1Cl (stereo not drawn)	0.992
[S]	1.06
CCCC(C)(C)C(=O)Nc1ccc(Cl)cc1	0.955
CSc1nnc(C(C)(C)C)c(=O)n1/N=C/C(C)C	0.988
O=C(O)CCCc1c[nH]c2ccccc12	0.979
C=C1C[C@]23C[C@@]1(O)CC[C@H]2[C@@]12C=C[C@H](O)[C@@](C)(C(=O)O1)[C@H]2[C@@H]3C(=O)O	0.947
Nc1ccc(S(=O)(=O)Nc2nccs2)cc1	1.02
CCCCCCCCCC[N+](C)(C)Cc1ccccc1.[Cl-]	0.896
CN1CCC[C@H]1c1cccnc1	0.981
O=C1NCCN1	0.978
O=C(O)COc1cccc(Cl)c1Cl	0.997

Each compound was assayed on Bifidobacterium longum subsp. longum in the same assay as above. Conditions: 20 µM; 24 h.
In short: as §1

Compound	growth AUC
CN(C)C(=O)Nc1ccc(Cl)c(Cl)c1	1.09
CCOC(=O)C1CC(=O)C(=C(O)C2CC2)C(=O)C1 (stereo not drawn)	1.03
COC(=O)C(C)Oc1ccc(Cl)cc1C (stereo not drawn)	1
FC(F)(F)C(=NOCC1OCCO1)c1ccc(Cl)cc1	0.988
NC(=S)Nc1cccc2ccccc12	1.06
CC(C)c1cc(Oc2ccccc2)cc(C(C)C)c1NC(=S)NC(C)(C)C	0.929
O=[N+](Nc1ccccc1)c1ccccc1	0.934
Cc1[nH]n(C)c(=O)c1C(=O)c1ccc(C(F)(F)F)cc1S(C)(=O)=O	0.977
O=C=NC1CCC(CC2CCC(N=C=O)CC2)CC1 (stereo not drawn)	1.05
CCc1cccc(C)c1N(COC(C)C)C(=O)CCl	1.02
O=C(Nc1ccc(Cl)cc1C(O)c1ccccc1)c1ccncc1 (stereo not drawn)	1.01
CNC(=O)Nc1nc2ccccc2s1	0.955
CC(C)CNC(=O)N1CCNC1=O	1.04
C/C=C/C(=O)Oc1c(C(C)CCCCCC)cc([N+](=O)[O-])cc1[N+](=O)[O-] (mixture of isomers)	0.289 (active)
CCOC(=O)NCCOc1ccc(Oc2ccccc2)cc1	0.914
NC(=O)Cc1cccc2ccccc12	0.977
NS(=O)(=O)[O-].[NH4+]	1.06
COC(=O)c1ccc(C(=O)OC)cc1	0.993
Nc1cc(Cl)nc(C(=O)O)c1Cl	1.06
CCc1cccc(C)c1N(C(=O)C(=O)O)[C@@H](C)C(=O)O	0.908

Compound	growth AUC
O=S(=O)(Oc1ccc(Cl)cc1)c1ccccc1	1.01
Oc1ccc2nc(-c3cscn3)[nH]c2c1	1.01
COC(=O)c1csc(C)c1S(=O)(=O)NC(=O)n1nc(OC)n(C)c1=O	1.04
CCCCOCN(C(=O)CS(=O)(=O)[O-])c1c(CC)cccc1CC.[Na+]	1.07
O.O.O=[N+]([O-])c1ccc([O-])cc1.[Na+]	1.08
COCC(=O)N(c1c(C)cccc1C(=O)O)C(C)C(=O)O (stereo not drawn)	0.907
O=C(O)COc1ccc(Cl)cc1CO	1
CCOc1ccc2c(c1)C(C)=CC(C)(C)N2	1.03
CC(C)CCCCCOC(=O)C(C)Oc1ccc(Cl)cc1Cl (stereo not drawn)	0.969
[S]	1.01
CCCC(C)(C)C(=O)Nc1ccc(Cl)cc1	0.98
CSc1nnc(C(C)(C)C)c(=O)n1/N=C/C(C)C	1.08
O=C(O)CCCc1c[nH]c2ccccc12	1.01
C=C1C[C@]23C[C@@]1(O)CC[C@H]2[C@@]12C=C[C@H](O)[C@@](C)(C(=O)O1)[C@H]2[C@@H]3C(=O)O	0.915
Nc1ccc(S(=O)(=O)Nc2nccs2)cc1	0.998
CCCCCCCCCC[N+](C)(C)Cc1ccccc1.[Cl-]	0.866
CN1CCC[C@H]1c1cccnc1	1.01
O=C1NCCN1	1.04
O=C(O)COc1cccc(Cl)c1Cl	0.989
